# Measurements reported in paper PMC7862700, “An all-to-all approach to the identification of sequence-specific readers for epigenetic DNA modifications on cytosine”.
# What was measured:
# Assay in all cases: DAPPL (digital affinity profiling via proximity ligation, sequencing); 10 mM Tris-HCl pH 7.5, 50 mM NaCl, 1 mM DTT, 4% glycerol, room temperature, 30 min; GST-TFs on glutathione beads, 16-mer random dsDNA library, 0.1% formaldehyde crosslink after washing; high values mean tight binding
# Settings in all cases: protein: recombinant; tags: N-terminal GST; dsDNA, one strand shown
# FLI1 = molecular target: T1, FLI1 (Homo sapiens, UniProt Q01543 1-452)
# T1 sequence: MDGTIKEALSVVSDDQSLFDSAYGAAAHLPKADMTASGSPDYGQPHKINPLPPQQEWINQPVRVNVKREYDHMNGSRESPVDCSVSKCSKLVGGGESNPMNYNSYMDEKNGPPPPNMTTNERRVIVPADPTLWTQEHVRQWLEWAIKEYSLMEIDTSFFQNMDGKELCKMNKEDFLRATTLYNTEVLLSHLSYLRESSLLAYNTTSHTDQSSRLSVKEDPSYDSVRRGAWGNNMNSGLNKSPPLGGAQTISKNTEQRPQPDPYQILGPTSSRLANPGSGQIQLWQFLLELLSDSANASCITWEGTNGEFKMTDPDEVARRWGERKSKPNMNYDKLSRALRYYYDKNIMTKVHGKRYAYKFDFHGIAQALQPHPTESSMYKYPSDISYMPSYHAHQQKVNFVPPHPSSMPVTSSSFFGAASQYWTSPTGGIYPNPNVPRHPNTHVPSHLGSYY
# Method in brief: (§1)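 Human transcription factors were made in yeast as GST fusions, captured on glutathione beads and barcoded with DNA. With a tag-only sample included, the pool was incubated with 200 nmole of a random double-stranded 16-mer DNA library in Tris/NaCl/DTT/glycerol buffer at room temperature for 30 min, then crosslinked with 0.1% formaldehyde after washing, ligated by proximity, amplified and sequenced. For binding signal, each hexamer's read frequency for a factor is divided by its frequency for the tag-only sample.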
# ELK1 = molecular target: T2, ELK1 (Homo sapiens, UniProt P19419 1-428)
# T2 sequence: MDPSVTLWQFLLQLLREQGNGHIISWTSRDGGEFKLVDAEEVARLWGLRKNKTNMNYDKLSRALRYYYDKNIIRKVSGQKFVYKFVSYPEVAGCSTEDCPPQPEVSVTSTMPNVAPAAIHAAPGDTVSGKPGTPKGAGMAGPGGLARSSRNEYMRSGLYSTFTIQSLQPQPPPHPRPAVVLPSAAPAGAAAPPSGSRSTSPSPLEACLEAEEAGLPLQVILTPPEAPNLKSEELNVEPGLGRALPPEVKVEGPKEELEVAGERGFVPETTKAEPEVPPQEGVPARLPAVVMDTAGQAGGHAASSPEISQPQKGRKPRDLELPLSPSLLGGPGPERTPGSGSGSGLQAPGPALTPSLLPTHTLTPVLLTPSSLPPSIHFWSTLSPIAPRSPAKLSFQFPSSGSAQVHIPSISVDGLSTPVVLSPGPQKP
# Method in brief: as §1
# GABPA = molecular target: T3, GABPA (Homo sapiens, UniProt Q06546 1-454)
# T3 sequence: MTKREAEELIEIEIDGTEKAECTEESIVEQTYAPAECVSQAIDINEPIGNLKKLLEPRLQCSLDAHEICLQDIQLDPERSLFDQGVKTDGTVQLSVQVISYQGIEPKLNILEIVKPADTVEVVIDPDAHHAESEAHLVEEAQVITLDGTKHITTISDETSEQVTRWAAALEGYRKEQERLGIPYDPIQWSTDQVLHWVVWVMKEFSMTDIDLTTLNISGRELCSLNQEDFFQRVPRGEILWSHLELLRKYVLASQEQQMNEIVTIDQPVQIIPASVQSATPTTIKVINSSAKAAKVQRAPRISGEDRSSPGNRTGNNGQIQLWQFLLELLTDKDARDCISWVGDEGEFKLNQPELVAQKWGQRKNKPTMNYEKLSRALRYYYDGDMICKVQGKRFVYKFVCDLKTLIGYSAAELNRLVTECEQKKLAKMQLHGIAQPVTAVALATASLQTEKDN
# Method in brief: as §1
# ERG = molecular target: T4, ERG (Homo sapiens, UniProt P11308 1-479)
# T4 sequence: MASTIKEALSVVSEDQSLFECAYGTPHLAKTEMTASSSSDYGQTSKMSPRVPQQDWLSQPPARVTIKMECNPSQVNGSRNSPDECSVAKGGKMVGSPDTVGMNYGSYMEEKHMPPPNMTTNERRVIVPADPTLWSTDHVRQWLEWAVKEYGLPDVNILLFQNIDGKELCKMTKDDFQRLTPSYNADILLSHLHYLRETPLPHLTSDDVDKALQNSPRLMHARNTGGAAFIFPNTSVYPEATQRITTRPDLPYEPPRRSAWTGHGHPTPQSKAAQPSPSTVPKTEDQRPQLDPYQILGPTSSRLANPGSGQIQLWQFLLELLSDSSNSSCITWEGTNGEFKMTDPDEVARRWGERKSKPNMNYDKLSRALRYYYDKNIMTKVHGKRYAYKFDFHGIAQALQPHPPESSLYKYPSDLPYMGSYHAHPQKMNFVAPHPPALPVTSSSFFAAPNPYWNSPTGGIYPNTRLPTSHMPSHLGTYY
# Method in brief: as §1
# ELF1 = ELF1 (Homo sapiens, UniProt P32519 1-619)
# Method in brief: as §1
# EHF = molecular target: T5, EHF (Homo sapiens, UniProt Q9NZC4 1-300)
# T5 sequence: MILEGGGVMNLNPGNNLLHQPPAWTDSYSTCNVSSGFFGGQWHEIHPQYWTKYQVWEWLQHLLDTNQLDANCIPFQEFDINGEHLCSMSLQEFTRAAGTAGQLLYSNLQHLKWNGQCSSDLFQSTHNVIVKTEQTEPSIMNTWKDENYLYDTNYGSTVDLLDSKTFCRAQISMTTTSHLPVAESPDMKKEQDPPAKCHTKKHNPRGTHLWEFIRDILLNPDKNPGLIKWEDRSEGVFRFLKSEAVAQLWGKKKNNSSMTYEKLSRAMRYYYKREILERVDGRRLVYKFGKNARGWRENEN
# Method in brief: as §1
# SPI1 = SPI1 (Homo sapiens, UniProt P17947 1-270)
# Method in brief: as §1
# SPIB = SPIB (Homo sapiens, UniProt Q01892 1-262)
# Method in brief: as §1
# FEV = molecular target: T6, FEV (Homo sapiens, UniProt Q99581 1-238)
# T6 sequence: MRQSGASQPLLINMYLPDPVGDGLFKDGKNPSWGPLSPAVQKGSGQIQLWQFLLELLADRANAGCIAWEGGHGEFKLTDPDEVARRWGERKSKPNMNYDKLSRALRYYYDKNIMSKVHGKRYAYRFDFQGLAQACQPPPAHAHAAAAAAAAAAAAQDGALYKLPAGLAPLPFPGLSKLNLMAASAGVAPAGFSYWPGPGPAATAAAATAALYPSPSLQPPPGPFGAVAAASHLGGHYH
# Method in brief: as §1
# ETV5 = ETV5 (Homo sapiens, UniProt P41161 1-510)
# Method in brief: as §1
# SPIC = molecular target: T7, SPIC (Homo sapiens, UniProt Q8N5J4 1-248)
# T7 sequence: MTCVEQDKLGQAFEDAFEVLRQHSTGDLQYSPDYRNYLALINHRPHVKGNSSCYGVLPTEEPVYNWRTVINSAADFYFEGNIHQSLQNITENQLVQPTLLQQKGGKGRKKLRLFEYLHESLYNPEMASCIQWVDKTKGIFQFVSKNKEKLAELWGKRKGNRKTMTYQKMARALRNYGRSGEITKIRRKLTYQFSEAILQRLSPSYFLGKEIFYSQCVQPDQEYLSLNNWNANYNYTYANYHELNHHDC
# Method in brief: as §1
# ELF4 = ELF4 (Homo sapiens, UniProt Q99607 1-663)
# Method in brief: as §1
# ELK4 = molecular target: T8, ELK4 (Homo sapiens, UniProt P28324-2 1-405)
# T8 sequence: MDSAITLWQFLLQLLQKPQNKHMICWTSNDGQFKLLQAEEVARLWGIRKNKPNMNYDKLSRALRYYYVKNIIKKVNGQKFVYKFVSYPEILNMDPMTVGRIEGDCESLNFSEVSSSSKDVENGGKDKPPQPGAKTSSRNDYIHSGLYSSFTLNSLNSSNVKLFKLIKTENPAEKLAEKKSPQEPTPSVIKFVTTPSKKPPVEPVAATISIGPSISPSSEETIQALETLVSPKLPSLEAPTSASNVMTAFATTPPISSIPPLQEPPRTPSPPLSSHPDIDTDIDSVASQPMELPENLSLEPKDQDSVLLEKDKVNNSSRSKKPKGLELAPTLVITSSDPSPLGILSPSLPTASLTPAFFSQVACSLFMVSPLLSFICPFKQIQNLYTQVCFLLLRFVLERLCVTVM
# Method in brief: as §1
# ETV2 = molecular target: T9, ETV2 (Homo sapiens, UniProt O00321 1-342)
# T9 sequence: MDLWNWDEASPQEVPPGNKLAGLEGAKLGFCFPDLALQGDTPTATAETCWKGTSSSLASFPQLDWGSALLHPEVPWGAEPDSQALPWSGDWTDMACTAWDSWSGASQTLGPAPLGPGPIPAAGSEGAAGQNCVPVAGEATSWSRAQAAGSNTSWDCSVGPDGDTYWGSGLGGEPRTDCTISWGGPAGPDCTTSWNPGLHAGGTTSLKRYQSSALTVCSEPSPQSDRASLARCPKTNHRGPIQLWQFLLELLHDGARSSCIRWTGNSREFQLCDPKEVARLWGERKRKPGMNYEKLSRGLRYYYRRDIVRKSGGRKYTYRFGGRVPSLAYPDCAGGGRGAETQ
# Method in brief: as §1
# ELF3 = molecular target: T10, ELF3 (Homo sapiens, UniProt P78545 1-371)
# T10 sequence: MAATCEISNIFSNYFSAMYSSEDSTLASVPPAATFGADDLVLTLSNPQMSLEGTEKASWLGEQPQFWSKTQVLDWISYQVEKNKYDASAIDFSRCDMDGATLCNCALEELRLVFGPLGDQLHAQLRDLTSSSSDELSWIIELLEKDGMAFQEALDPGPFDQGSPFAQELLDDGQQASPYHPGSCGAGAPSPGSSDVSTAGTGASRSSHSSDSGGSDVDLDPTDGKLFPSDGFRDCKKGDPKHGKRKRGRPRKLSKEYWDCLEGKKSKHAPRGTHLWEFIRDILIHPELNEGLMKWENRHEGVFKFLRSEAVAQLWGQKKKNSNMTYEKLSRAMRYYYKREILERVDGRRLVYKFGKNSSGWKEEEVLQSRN
# Method in brief: as §1
# CRX = CRX (Homo sapiens, UniProt O43186 1-299)
# Method in brief: as §1
# ETV1 = ETV1 (Homo sapiens, UniProt P50549 1-477)
# Method in brief: as §1
# Chain of ETV5 (P41161 whole entry): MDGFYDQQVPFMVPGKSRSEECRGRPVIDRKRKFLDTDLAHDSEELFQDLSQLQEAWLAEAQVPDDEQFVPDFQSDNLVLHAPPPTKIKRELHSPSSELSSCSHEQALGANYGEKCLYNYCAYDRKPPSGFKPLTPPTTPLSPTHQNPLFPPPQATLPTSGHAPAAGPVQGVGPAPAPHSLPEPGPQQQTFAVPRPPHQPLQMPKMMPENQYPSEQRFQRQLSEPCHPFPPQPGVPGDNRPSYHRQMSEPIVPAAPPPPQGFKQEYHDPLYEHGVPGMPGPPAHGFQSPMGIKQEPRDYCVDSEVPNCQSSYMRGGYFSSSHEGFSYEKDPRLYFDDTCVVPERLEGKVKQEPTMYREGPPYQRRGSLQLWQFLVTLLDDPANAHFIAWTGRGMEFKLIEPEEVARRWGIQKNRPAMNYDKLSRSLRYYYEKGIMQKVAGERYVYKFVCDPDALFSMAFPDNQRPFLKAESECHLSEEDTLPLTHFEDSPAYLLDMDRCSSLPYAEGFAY
# Chain of SPIB (Q01892 whole entry): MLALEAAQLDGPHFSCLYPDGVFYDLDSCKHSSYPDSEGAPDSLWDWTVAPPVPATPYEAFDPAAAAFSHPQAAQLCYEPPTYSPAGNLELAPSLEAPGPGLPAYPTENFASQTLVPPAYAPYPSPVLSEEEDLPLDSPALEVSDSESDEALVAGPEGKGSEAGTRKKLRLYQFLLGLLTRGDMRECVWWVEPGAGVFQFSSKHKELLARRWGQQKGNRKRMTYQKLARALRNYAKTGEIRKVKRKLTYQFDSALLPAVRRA
# Chain of CRX (O43186 whole entry): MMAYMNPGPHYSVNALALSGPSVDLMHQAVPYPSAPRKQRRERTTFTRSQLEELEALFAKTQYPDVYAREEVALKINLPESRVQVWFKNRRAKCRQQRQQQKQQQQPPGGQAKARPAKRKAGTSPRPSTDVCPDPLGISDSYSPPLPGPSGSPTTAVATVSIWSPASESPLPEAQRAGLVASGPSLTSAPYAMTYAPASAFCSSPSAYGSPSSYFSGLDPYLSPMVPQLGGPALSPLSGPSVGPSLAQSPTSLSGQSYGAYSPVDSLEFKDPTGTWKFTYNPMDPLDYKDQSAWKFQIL
# Chain of ETV1 (P50549 whole entry): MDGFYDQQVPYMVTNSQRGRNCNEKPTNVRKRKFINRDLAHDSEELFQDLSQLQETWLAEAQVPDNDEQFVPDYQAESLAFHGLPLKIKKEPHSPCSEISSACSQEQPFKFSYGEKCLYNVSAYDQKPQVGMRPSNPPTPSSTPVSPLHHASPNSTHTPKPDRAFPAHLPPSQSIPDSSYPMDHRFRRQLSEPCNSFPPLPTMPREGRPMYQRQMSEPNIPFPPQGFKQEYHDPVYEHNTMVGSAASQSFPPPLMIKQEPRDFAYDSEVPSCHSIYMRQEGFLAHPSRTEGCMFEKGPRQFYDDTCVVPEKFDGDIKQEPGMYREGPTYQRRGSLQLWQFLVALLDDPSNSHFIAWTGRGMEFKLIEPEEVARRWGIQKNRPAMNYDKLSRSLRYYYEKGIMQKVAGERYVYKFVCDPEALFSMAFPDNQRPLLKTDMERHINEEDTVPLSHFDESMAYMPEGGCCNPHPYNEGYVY
# Chain of ELF4 (Q99607 whole entry): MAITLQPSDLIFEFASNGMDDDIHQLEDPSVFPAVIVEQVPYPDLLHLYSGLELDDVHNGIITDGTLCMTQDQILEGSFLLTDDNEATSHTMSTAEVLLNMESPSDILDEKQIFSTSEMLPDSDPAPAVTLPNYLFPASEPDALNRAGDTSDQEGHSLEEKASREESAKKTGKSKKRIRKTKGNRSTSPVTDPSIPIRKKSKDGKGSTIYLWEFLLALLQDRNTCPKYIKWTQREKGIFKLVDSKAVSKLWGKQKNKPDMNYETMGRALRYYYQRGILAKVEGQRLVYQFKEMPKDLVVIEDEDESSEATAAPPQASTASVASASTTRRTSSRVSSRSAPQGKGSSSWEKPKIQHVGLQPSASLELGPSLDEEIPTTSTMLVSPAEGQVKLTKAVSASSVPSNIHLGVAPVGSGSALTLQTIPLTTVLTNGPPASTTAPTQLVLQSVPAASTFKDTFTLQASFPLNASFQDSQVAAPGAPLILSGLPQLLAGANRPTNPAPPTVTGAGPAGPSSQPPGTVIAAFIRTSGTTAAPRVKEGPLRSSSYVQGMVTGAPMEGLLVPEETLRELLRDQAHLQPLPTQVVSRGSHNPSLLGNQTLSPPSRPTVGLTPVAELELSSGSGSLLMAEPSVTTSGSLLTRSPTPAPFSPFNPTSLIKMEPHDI
# Chain of ELF1 (P32519 whole entry): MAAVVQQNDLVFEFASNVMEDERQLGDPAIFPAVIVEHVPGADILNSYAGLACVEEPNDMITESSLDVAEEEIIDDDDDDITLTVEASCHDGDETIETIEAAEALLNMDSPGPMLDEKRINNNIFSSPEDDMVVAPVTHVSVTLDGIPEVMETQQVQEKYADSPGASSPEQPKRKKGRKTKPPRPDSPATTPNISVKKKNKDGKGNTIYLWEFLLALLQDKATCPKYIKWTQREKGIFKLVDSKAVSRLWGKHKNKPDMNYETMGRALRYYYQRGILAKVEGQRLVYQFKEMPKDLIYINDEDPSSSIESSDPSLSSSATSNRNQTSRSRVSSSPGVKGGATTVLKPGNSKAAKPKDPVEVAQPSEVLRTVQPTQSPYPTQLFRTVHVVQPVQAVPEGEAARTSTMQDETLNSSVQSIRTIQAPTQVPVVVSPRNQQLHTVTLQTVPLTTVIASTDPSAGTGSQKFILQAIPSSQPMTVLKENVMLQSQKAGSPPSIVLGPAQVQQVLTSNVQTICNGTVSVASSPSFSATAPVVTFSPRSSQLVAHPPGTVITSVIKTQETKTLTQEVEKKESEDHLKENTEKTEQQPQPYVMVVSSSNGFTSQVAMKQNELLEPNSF
sequence,measurement,setting,value
TGTTGA,binding signal,FLI1,"1.15 fold enrichment (6-mer frequency, TF over GST control)"
same,binding signal,ELK1,"1.08 fold enrichment (6-mer frequency, TF over GST control)"
same,binding signal,GABPA,"1.16 fold enrichment (6-mer frequency, TF over GST control)"
same,binding signal,ERG,"1.08 fold enrichment (6-mer frequency, TF over GST control)"
same,binding signal,ELF1,"1.16 fold enrichment (6-mer frequency, TF over GST control)"
same,binding signal,EHF,"1.07 fold enrichment (6-mer frequency, TF over GST control)"
same,binding signal,SPI1,"1.11 fold enrichment (6-mer frequency, TF over GST control)"
same,binding signal,SPIB,"1.09 fold enrichment (6-mer frequency, TF over GST control)"
same,binding signal,FEV,"1.07 fold enrichment (6-mer frequency, TF over GST control)"
same,binding signal,ETV5,"1.07 fold enrichment (6-mer frequency, TF over GST control)"
same,binding signal,SPIC,"1.15 fold enrichment (6-mer frequency, TF over GST control)"
same,binding signal,ELF4,"1.1 fold enrichment (6-mer frequency, TF over GST control)"
same,binding signal,ELK4,"1.16 fold enrichment (6-mer frequency, TF over GST control)"
same,binding signal,ETV2,"1.12 fold enrichment (6-mer frequency, TF over GST control)"
same,binding signal,ELF3,"1.09 fold enrichment (6-mer frequency, TF over GST control)"
same,binding signal,CRX,"1.02 fold enrichment (6-mer frequency, TF over GST control)"
same,binding signal,ETV1,"1.07 fold enrichment (6-mer frequency, TF over GST control)"
